Assay results: PubChem BioAssay AID1493 (National Center for Advancing Translational Sciences (NCATS), 2009)
“And” between values parts separate entries of the source, which are not always exact repeats. Equal entries are not always repeated. Records with an inconclusive call do not appear. The source made the active and inactive calls.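 The calls were made as follows: active = compound pushes the radio-tagged natural neuropeptide S off its receptor in a binding test; inconclusive = any compound that did not displace the tagged ligand; inactive = never assigned.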

The molecules below were run against Neuropeptide S receptor (Homo sapiens) (UniProt Q6W5P4) (assay: Confirmation Concentration-Response Assay for Antagonists of the Neuropeptide S Receptor: Radioligand Displacement). Details: CHO-hNPSR cells, [125I]Y10-NPS displacement, 1.5 h.
From the text: NIH Chemical Genomics Center [NCGC] NIH Molecular Libraries Probe Production centers Network [MLPCN] MLPCN Grant: X01-DA026210-01 Assay Submitter (PI): Heilig, Markus Alexander NCGC Assay Overview: Neuropeptide S receptor (NPSR), previously known as GPR154, is a recently de-orphanized G protein coupled receptor. Its endogenous ligand is the 20 amino acids peptide Neuropeptide S (NPS). […] NPS and its receptor are found in various tissues. Specifically they are highly expressed in brain areas that have been implicated in modulation of arousal, stress and anxiety. Central administration of NPS in mice produces an unusual profile of activity by inducing wakefulness and arousal, while at the same time suppressing anxiety. Therefore, NPSR may represent a novel drug target for the treatment of sleep and anxiety disorders. As one method of confirming the specific activity of compounds active in the primary screen (AID 1461), we developed an assay to measure the displacement of radio-labeled native ligand, NPS, from its receptor in vitro.
The assay was carried out as described (Xu et al. (2004) Neuron, 43: 487-497) with minor modification. Y10-NPS labeled with 125I was bought from NEN Perkin Elmer (Boston, MA). CHO cells stably expressing human NPSR were seeded into 24-well plates and cultured until reaching 90-95% confluency. Cells were washed with 1ml PBS once and then incubated with radioligand with or without compounds or in DMEM medium containing 0.1% bovine serum albumin at 20C for 1.5 hr. Increasing concentrations of compounds or unlabeled human NPS were used to compete with 0.15 nM [125I] Y10-NPS. Nonspecific binding was determined in the presence of 1 uM unlabeled human NPS. Cells were washed twice with cold PBS and lysed with 1 N NaOH. Bound radioactivity was counted in a liquid scintillation counter.

Neuropeptide S receptor (Homo sapiens), sequence (Q6W5P4 whole entry, looked up): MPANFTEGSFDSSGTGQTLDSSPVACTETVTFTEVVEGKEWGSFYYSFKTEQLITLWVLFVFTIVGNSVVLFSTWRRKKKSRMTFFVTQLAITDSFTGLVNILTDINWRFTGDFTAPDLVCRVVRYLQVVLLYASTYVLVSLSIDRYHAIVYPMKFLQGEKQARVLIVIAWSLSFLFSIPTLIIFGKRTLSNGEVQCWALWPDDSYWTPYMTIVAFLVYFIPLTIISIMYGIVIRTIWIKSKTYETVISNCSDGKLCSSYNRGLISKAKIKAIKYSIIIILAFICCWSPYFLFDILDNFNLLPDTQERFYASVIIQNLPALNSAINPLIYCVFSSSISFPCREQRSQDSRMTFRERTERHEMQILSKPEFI

Potency, active:
COc1ccc(C2c3c(ncn(CCN4CCOCC4)c3=N)Oc3ccc4ccccc4c32)cc1OC (stereo not drawn) 256 nM and 190 nM
N=c1c2c(ccn1-c1ccccc1)Oc1ccc3ccccc3c1C2c1ccccc1 (stereo not drawn) 367 nM
CCOC(=O)C1CCCN(c2ncnc3c2oc2ccccc23)C1 (stereo not drawn) 26400 nM
N#CC1=C(NC=NCc2ccccc2)Oc2ccc3ccccc3c2C1c1ccccc1 (stereo not drawn) 321 nM
COc1cccc(C2c3c(ncn(-c4ccccc4)c3=N)Oc3ccc4ccccc4c32)c1 (stereo not drawn) 266 nM
COc1cccc(C2c3c(ncn(CCN4CCOCC4)c3=N)Oc3ccc4ccccc4c32)c1 (stereo not drawn) 439 nM
O=C1OC(c2ccccc2)(c2ccccc2)N2CCN(C(=O)NCc3ccc(F)cc3)CC12 (stereo not drawn) 5.62 nM
CCOC(=O)CC(=O)Nc1ncnc2c1C(c1ccccc1)c1c(ccc3ccccc13)O2 (stereo not drawn) 616 nM
